Screening results (PubChem BioAssay)
Rows were chosen to be rich in hits. Some 2.4% of all compounds tested hit in one or more screens of this group.
MLLE-PAM2 inh = blocks PAM2 peptide binding to the PABP1 MLLE domain; GST-MLLE / FITC-PAM2 fluorescence polarization; inhibition, % at 20 µM; 360,000 tested, 0.36% active; in the data active = inhibition above about 35%, passing the limit was not always enough
Target sequence (P11940 whole entry, looked up, the tested form may be a part): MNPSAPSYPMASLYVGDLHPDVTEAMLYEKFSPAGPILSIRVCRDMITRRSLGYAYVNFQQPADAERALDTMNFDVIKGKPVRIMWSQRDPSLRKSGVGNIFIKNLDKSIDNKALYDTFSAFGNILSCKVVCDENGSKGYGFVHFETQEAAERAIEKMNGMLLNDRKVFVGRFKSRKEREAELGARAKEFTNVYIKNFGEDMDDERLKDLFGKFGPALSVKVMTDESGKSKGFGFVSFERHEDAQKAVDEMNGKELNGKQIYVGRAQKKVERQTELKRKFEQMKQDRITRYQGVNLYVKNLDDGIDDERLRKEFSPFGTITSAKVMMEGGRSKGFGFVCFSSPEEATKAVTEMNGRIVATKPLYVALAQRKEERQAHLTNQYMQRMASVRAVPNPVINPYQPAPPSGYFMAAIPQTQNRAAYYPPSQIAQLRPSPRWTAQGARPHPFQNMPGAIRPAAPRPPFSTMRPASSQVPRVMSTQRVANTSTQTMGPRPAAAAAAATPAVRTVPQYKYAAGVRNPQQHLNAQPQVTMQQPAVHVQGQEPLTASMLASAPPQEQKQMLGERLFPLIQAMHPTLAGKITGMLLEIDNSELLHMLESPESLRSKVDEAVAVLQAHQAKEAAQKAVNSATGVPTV
PABP polyA inh = blocks human PABP binding to poly(A) RNA; P11940; fluorescence polarization; calls only at 35 µM; 290,000 tested, 1% active; AID 2014;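 also: calls also rest on retests at 20 µM and on dose response follow-up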
HMGR II inh = blocks class II HMG-CoA reductase of Enterococcus faecalis; inhibition, % at 10 µM; 190,000 tested, 0.41% active; purified E. faecalis HMGR, NADPH absorbance 340 nm kinetic; AID 1066;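 active = inhibition above a set limit, the median over all tested compounds plus 3 SD, cut at about 9.5% in these data; inconclusive = no clear call, values can overlap the other calls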;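 also: enzyme runs in reverse so mevalonate oxidation gives rising NADPH absorbance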
eIF4H inh = inhibitors of RNA binding by human eIF4H | Q15056 | eIF4H fluorescence polarization binding assay | inhibition, % at 35 µM | 290,000 tested, 0.94% active | AID 2012;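 also: calls also rest on retests at 20 µM and on dose response follow-up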
PHOSPHO1 inh = blocks human PHOSPHO1 phosphatase activity | recombinant PHOSPHO1, absorbance phosphatase assay | Q8TCT1 | inhibition, % at 13.3 µM | 290,000 tested, 1.1% active; in the data active = inhibition above about 60%
Hits are given with their value; 0 = inactive; ? = inconclusive; - = no result shown; + = active, no number. Unless noted, no rule for the calls is given here.

SMILES	MLLE-PAM2 inh	PABP polyA inh	HMGR II inh	eIF4H inh	PHOSPHO1 inh
O=C(/C=C/c1ccco1)Nc1nc(-c2ccccc2)cs1	0	0	0	0	0
CCOC(=O)C1=C(C)N(c2ccc(C)c(C)c2)C(=O)/C1=C\c1ccco1	0	0	0	0	0
Cc1ccc(CN2CCc3[nH]c(=S)[nH]c(=O)c3C2)cc1	0	0	-	0	0
O=S(=O)(NCc1ccc(F)cc1)c1ccc(Br)cc1Br	0	-	-	-	-
Cn1nnc(NC(=O)/C=C/c2ccco2)n1	0	0	-	0	0
COC1(OC)N=C(N)C2(C#N)C(c3ccccc3)NC(C)=CC12C#N (configuration not stated)	0	0	0	0	0
C=CCc1ccc(OCC(O)COc2ccc(CC=C)cc2OC)c(OC)c1	0	+	0	?	0
Cn1ccnc1SCC(=O)c1cc2ccccc2o1	0	0	0	0	91
O=C(CCc1n[nH]c(=O)[nH]c1=O)N/N=C/c1ccco1	0	+	0	77	0
Cc1ccc(OCC(O)CN2CC3(C)CC2CC(C)(C)C3)cc1 (configuration not stated)	0	+	0	13	0
O=C1NC(=S)SC1=C1CCCC1	0	0	0	0	71
CC1CC(C)CN(C(=O)c2ccc(NS(=O)(=O)c3ccc4[nH]c(=O)[nH]c4c3)cc2)C1 (configuration not stated)	0	-	-	-	-
COc1ccc(CNC(=O)CN2CCN(S(=O)(=O)c3ccccc3)CC2)cc1	0	-	-	-	-
CCC(Oc1ccccc1C)C(=O)N1CCCN(C)CC1 (configuration not stated)	0	0	-	0	-
COc1ccc(-n2c(COc3ccccc3)n[nH]c2=S)cc1	0	0	-	0	0
CCc1cc(=O)oc2c(C)c(OC(C)C(=O)NCCCN3CCOCC3)ccc12 (configuration not stated)	0	0	-	0	0
O=C(Cc1ccc(S(=O)(=O)N2CCCC2)s1)Nc1nc2c(s1)CCCC2	0	0	0	0	61.4
CCCC1(C(=O)OCC)NC(c2ccco2)C2C(=O)N(C)C(=O)C21 (configuration not stated)	0	0	0	0	0
O=C1C(Nc2ccccc2)=C(N2CCCCC2)C(=O)c2ccccc21	0	0	0	0	0
COc1cc(/C=C2\SC(=O)N(CC(=O)Nc3ccc(C)cc3)C2=O)cc(Cl)c1OCC(=O)O	0	0	-	89	0
Cc1cccc(NC(=S)NC(=O)c2ccco2)c1C	0	0	-	0	0
Cc1ccc(C)c(OCc2nnc(N)s2)c1	0	0	0	0	72
OC(CNCC(c1ccc(Cl)cc1Cl)c1c[nH]c2ccccc12)c1ccccc1 (configuration not stated)	0	0	0	0	0
COc1cc(CNc2ccccc2SC)ccc1O	0	0	0	0	72
COC(=O)c1[nH]c2ccccc2c1NC(=O)CN1CCCCCC1	0	0	0	0	65.3
SMILES	MLLE-PAM2 inh	PABP polyA inh	HMGR II inh	eIF4H inh	PHOSPHO1 inh
O=C(CSc1nc2scc(-c3ccco3)c2c(=O)n1-c1ccccc1)N1CCOCC1	0	0	0	0	0
COc1ccc(C(=O)CN2C(=O)NC3(CCCCCC3)C2=O)cc1	0	0	-	0	0
COc1ccccc1NC(=O)c1cc2cc(Br)ccc2cc1O	0	0	-	80	0
C=CCNc1nc(NCc2ccccc2)c(C#N)c2c1CN(C)CC2	0	?	0	?	0
Cc1cccc(NC(=S)NC(=O)/C=C/c2ccco2)c1	0	0	0	0	0
COc1ccc(C(CNC(=O)c2ccc(-c3ccccc3)cc2)N(C)C)cc1OC (configuration not stated)	0	0	-	0	0
CCn1c(C)c(C(C)=O)c(N2CCN(c3cccc(Cl)c3)CC2)nc1=S	0	?	0	?	76
COCCN(C(=O)COC(=O)/C=C/c1ccc2c(c1)OCO2)c1c(N)n(Cc2ccccc2)c(=O)[nH]c1=O	0	-	-	-	-
Cc1c(NC(=O)C(C)OC(=O)c2cc(Cl)ccc2O)c(=O)n(-c2ccccc2)n1C (configuration not stated)	0	0	-	0	0
Cc1cc(C(=O)CSc2nnc(-c3ccc(F)cc3)o2)c(C)n1CC1CCCO1 (configuration not stated)	0	0	0	0	100
CNS(=O)(=O)c1ccc2nc(NC(=O)c3ccc(N4C(=O)CCC4=O)cc3)sc2c1	0	0	10.4	0	0
O=C(CCNS(=O)(=O)c1ccc(Br)cc1)N1CCCCCCC1	0	-	-	-	-
COc1cc(OC)cc(C(=O)NNS(=O)(=O)c2ccc(F)cc2)c1	0	0	-	0	0
Cc1ccc(SCC(=O)NCCN2C(=O)CSC2=O)cc1C	0	0	0	0	0
CC(=O)Nc1ccc(S(=O)(=O)NCCC(=O)NNC(=O)c2ccccc2O)cc1	0	-	-	-	-
Cc1c(C(C)(C)C)c(C=S)n2ccccc12	0	+	0	77.3	92.7
N#Cc1c(N)sc2c1CCCCCC2	0	0	0	0	80
c1ccc(-c2nc(Sc3ncnc4c3cnn4-c3ccccc3)n[nH]2)cc1	-	0	0	0	87
Cc1cc(C(=O)CSc2nnc(-c3ccc(F)cc3)o2)c(C)n1CC1COc2ccccc2O1 (configuration not stated)	0	0	0	0	91.1
Cc1cccc(NC(=O)c2ncn3c2C(=O)N[C@@H](C)C3)c1	0	-	-	-	-
O=C(CNC(=O)c1ccccc1)NCCc1nc2ccccc2[nH]1	0	0	0	0	0
CC(=O)Nc1ccc(NC(=O)C(C)OC(=O)C2(c3ccccc3F)CCCC2)cc1 (configuration not stated)	0	-	-	-	-
C[C@@H]1O[C@@H](OC[C@H]2O[C@@H](Oc3c(-c4ccc(O)c(O)c4)oc4cc(O)cc(O)c4c3=O)[C@H](O)[C@@H](O)[C@@H]2O)[C@H](O)[C@H](O)[C@H]1O	0	+	0	61	0
Cc1cc(C(=O)CN2C(=O)C(=O)N(CC(C)C)C2=O)c(C)n1C1CC1	0	-	-	-	-
CCCn1nnc(NC(=S)NC(=O)/C=C/c2ccco2)n1	0	+	-	80	0
SMILES	MLLE-PAM2 inh	PABP polyA inh	HMGR II inh	eIF4H inh	PHOSPHO1 inh
Cc1csc(NC(=O)/C=C/c2ccco2)n1	0	+	0	0	0
COc1cc([N+](=O)[O-])ccc1NC(=O)CCS(=O)(=O)c1ccc2c(c1)n(C)c(=O)c(=O)n2C	0	0	-	0	0
O=S(=O)(NCc1csc(-c2cccnc2)n1)c1ccc(Br)cc1	0	0	-	0	80
CCCCOc1ccc(C2OC34CCCCC3C(C#N)(C#N)C2(C#N)C(=N)O4)cc1 (configuration not stated)	0	?	0	?	0
O=c1cc(-c2ccc(O)cc2)oc2c(O)c(O)c(O)c(O)c12	0	+	-	91	0
CCN(CC(=O)NCc1ccc(Cl)cc1)C(=O)/C=C/c1ccco1	0	+	0	16	0
